Test results reported in PubChem BioAssay AID624483 (NMMLSC, 2012).
The campaign covered roughly 360,000 compounds. About 11,000 (3.1%) were called active. Not shown: some 2% with an inconclusive outcome. The list comes from a sample in which actives are over-represented; it also holds similar structures and randomly drawn compounds. Unmarked numbers belong to inactive results. No stated cut-off is given here; in the data, active means fluorescence intensity above about 16000; inconclusive means no clear call, values can overlap the other calls; inactive means below that.

Test: compound fluorescence in toxin protease inhibitor counterscreen, primary screen, artefact control for toxin protease inhibitor project, biochemical, multiplex microsphere, HTS (AID 624483)
Conditions: compound autofluorescence counterscreen, microsphere flow cytometry; active compounds read high

Row | Structure (SMILES) | fluorescence intensity
1 | CN(C)C(=O)c1cccc(-c2cnc3sc(NCc4ccc5c(c4)OCO5)nn23)c1 | 3900
2 | O=C1OC(OC(=O)c2ccccc2Br)C(N2CCOCC2)=C1Cl (stereo unspecified) | 6700
3 | Cc1ccccc1S(=O)(=O)NC(=O)C1(C)CCN1C(=O)Cc1ccc(Cl)cc1Cl (stereo unspecified) | 3450
4 | Nc1nc(CSc2nnnn2-c2ccccc2)nc(Nc2ccccc2)n1 | 4030
5 | COC(=O)c1ccccc1Sc1c(/C=N/OCc2ccc(Cl)cc2)c(C(F)(F)F)nn1C | 2910
6 | CC1CCN(S(=O)(=O)c2ccc(S(=O)(=O)NCc3cccnc3)cc2)CC1 | 4180
7 | CCCNC(=O)COc1coc(CN2CCN(Cc3ccccc3)CC2)cc1=O | 5680
8 | O=C(NCc1ccc(F)cc1)C1CCC(CNc2c(N3CCOCC3)c(=O)c2=O)CC1 (stereo unspecified) | 4840
9 | Cc1noc(C)c1-c1ccc(C(=O)NCc2ccncc2)c2occc12 | 3470
10 | N#Cc1ccccc1-n1c(N)c(C(=O)N2CCCC2)sc1=S | 9660
11 | Nn1c(SCC(=O)Nc2nccs2)nnc1-c1ccco1 | 6070
12 | O=C(NCc1ccco1)c1ccc(Cn2c(=O)c3sccc3n(Cc3ccc(F)cc3)c2=O)cc1 | 5200
13 | Cc1ccc(C)c(S(=O)(=O)N2CCN(c3ncnc4sccc34)CC2)c1 | 3890
14 | COC(=O)c1ccc(Oc2nc(NC(C)C)nc(SC)n2)cc1 | 2470
15 | O=C(NCc1csc(-c2cccs2)n1)C1CC1 | 3880
16 | COc1cc(NC(=O)c2ccc(CNc3c(N4CCCC4)c(=O)c3=O)cc2)cc(OC)c1OC | 4980
17 | O=C(CCC(=O)NNc1nc2ccccc2c2nc(-c3ccccc3)nn12)NCCCN1CCCC1=O | 2420
18 | O=C(Nc1cccc(-c2nnc(-c3ccccc3)o2)c1)C1CCCO1 (stereo unspecified) | 8340
19 | CC(=O)c1cc2c(cc1N)OCO2 | 22400 (active)
20 | COc1ccc(C(=O)N/N=C2\CCS(=O)(=O)c3ccc(F)cc32)cc1OC | 4530
21 | Cc1onc(-c2c(F)cccc2Cl)c1C(=O)OCC(=O)N1C(C)CCCC1C (stereo unspecified) | 3180
22 | CCOc1ccc(CCN2C(=S)N([C@@H](CC(C)C)CN3CCC[C@@H]3CN3C(=S)NC[C@@H]3Cc3ccc(O)cc3)C[C@@H]2CC(C)C)cc1 | 6060
23 | O=S1(=O)CC(N2CCN(CCO)CC2)CN1Cc1cn(Cc2ccc(Cl)cc2)nn1 (stereo unspecified) | 5500

Row | Structure (SMILES) | fluorescence intensity
24 | CCn1c(CNc2ccc(OC)cc2)nnc1SCC(=O)c1ccc(OC)cc1 | 3090
25 | O=C(c1cccs1)N1CCCC(c2nc(-c3ccc(F)cc3)no2)C1 (stereo unspecified) | 11100
26 | Cc1scc(C(=O)NNC(=S)NCC(C)C)c1C | 2420
27 | O=C(CSc1nnc(-c2cnccn2)n1Cc1ccco1)c1ccc(Cl)c(Cl)c1 | 9950
28 | O=C(NCCc1ccccc1)c1cccc(NC(=O)c2ccccc2)c1 | 3070
29 | CC1(C)CC(O)C(CCC(O)c2ccccc2)C(C)(C)N1 (stereo unspecified) | 2520
30 | CCNC(=O)C1(C)CCN(Cc2ccc(C(=O)OCC)o2)C1 (stereo unspecified) | 4060
31 | COc1cccc(-c2ccc3c(c2)N(Cc2ccccc2OC)C(=O)C(C)S3)c1 (stereo unspecified) | 4210
32 | CCOc1ccc(S(=O)(=O)N2CCCCCC2)c2ccccc12 | 16700 (active)
33 | COc1ccccc1Oc1ccc(S(=O)(=O)Nc2cccnc2)cc1 | 21600 (active)
34 | CC(C)n1c(NCc2c[nH]c3ccccc23)nc2ccccc21 | 2940
35 | Cc1nn(-c2ccccc2)c(C)c1NC(=O)CCl | 2020
36 | Cc1c(C)c2c(OCC(=O)N[C@@H](C(=O)O)c3ccccc3)cc3c(c2oc1=O)CCC(C)(C)O3 | 6410
37 | COc1ccc(C2CC(c3cccc(OC)c3)=NN2c2ccc(S(N)(=O)=O)cc2)cc1 (stereo unspecified) | 3270
38 | CC(=O)/C(=N\Nc1ccc(Cl)cc1Cl)Sc1cccc2cccnc12 | 7970
39 | CC1=C(C(=O)N2CCOCC2)CC(CC(=O)NCc2cccs2)C(=O)N1CCCN1CCCC1=O (stereo unspecified) | 4160
40 | NC(=O)CSC1=Nc2ccccc2C2=NC(CCC(=O)NCc3ccc(F)cc3)C(=O)N12 (stereo unspecified) | 3100
41 | O=c1onc(-c2c(F)cccc2F)n1-c1ccccc1Cl | 4210
42 | COc1ccc(C=C2CCC3C(CCCC34OCCO4)C2=O)cc1 (stereo unspecified) | 2890
43 | CCOP(=O)(OCC)C(Cc1ccccc1)N=C(c1ccccc1)c1ccccc1 (stereo unspecified) | 5750
44 | COc1ccc(CCNC2=CC(=O)CC(C)(C)C2)cc1 | 3550
45 | Cc1ccc(CNC(=O)CCNS(=O)(=O)c2ccc(Br)s2)cc1 | 3440
46 | COc1ccccc1CNc1nc(Nc2ccccc2Cl)c2sccc2n1 | 3450

Row | Structure (SMILES) | fluorescence intensity
47 | Cc1ccccc1Cn1c(C)c(C(=O)NCc2cccc(C(F)(F)F)c2)sc1=O | 5450
48 | COc1ccc(C(=O)CC(=O)c2ccc(C)cc2)c(O)c1 | 4090
49 | O=C(c1ccc2c(c1)N(Cc1ccc(F)cc1)C(=O)CS2)N1CCOCC1 | 23800 (active)
50 | CCOC(=O)C1=C(CC)OC(N)=C(C#N)C1c1ccc(F)cc1F (stereo unspecified) | 2060
51 | Cc1ccc(N2CCN(/N=C/c3cccs3)CC2)cc1 | 15100
52 | O=S(=O)(NC1CCCCC1)c1ccc(F)c2ccccc12 | 17400 (active)
53 | O=C(NCCc1ccccn1)c1ccc(COc2ccccc2)o1 | 19400 (active)
54 | CCOc1ccc(NC(=S)N2CCCCCC2)cc1 | 4120
55 | CSc1cccc(NC(=O)C2CCCN2S(=O)(=O)c2ccc3c(c2)CCC(=O)N3)c1 (stereo unspecified) | 22100 (active)
56 | Cc1ccc(N)cc1-n1c(C)ccc1C | 9500
57 | O=S(=O)(NC1CCCCC1N1CCCCC1)c1ccc(Cl)cc1 (stereo unspecified) | 5790
58 | Cc1cc(C)n2nc(SCC(=O)NC(=O)NCc3ccco3)nc2n1 | 3150
59 | COc1ccc([N+](=O)[O-])cc1N(CC(O)CN(CC(C)C)CC(C)C)S(=O)(=O)c1ccc(C)cc1 (stereo unspecified) | 3790
60 | COCCNC(=O)c1cc2c(Br)ccc(Br)c2nc1N | 4280
61 | COc1ccc(-n2c(C)cc(C(=O)CSc3nnc(-c4cccs4)o3)c2C)cc1 | 18900 (active)
62 | CC(C)CC(=O)Nc1nnc(S(=O)(=O)N(C)c2ccc(Cl)cc2)s1 | 4020
63 | O=C(COC(=O)CCc1ccc(S(=O)(=O)N2CCOCC2)cc1)Nc1cccc(Cl)c1 | 4250
64 | Cc1ccc2c(c1)N(CC(=O)N1CCCc3ccccc31)C(=O)C(C)O2 (stereo unspecified) | 22200 (active)
65 | COc1cccc(-c2cc3nc(NCCOc4ccccc4Cl)n(C)c(=O)c3s2)c1 | 3580
66 | Cc1nc(SC(C)C)[nH]c(=O)c1Cc1ccccc1 | 23800 (active)
67 | Cc1[nH]c2ccccc2c1CCN(Cc1cccs1)C(=S)NC(C)(C)C | 4220
68 | O=C(Nc1ccc2c(c1)OCCO2)C1c2ccccc2OCC(=O)N1Cc1ccccn1 (stereo unspecified) | 5110
69 | Cn1c(=O)c(=O)n(C)c2cc(S(=O)(=O)NCCc3ccccc3)ccc21 | 21300 (active)

Row | Structure (SMILES) | fluorescence intensity
70 | Cc1cc2c(c(=O)n1C)C(C(C)C)C(C#N)=C(N)O2 (stereo unspecified) | 3460
71 | Cc1cc(S(=O)(=O)NCc2ccccn2)c(Cl)cc1Cl | 3790
72 | CCCC1NC(=O)NC(C)=C1C(=O)OCC (stereo unspecified) | 20200 (active)
73 | Cc1ccc2nc(-c3ccc(SCC(=O)Nc4cc(C)on4)nc3)[nH]c2c1 | 2760
74 | O=C(Nc1ccc(Cl)cc1)c1csc([C@@H]2O[C@H](CO)[C@H](O)[C@H](O)[C@H]2O)n1 | 3610
75 | COc1ccc(C)cc1S(=O)(=O)N(CC(=O)Nc1cccc([N+](=O)[O-])c1)c1ccc(C)cc1 | 2390
76 | C#CCNC(=O)C[C@@H]1C[C@@]2(C(=O)OCC)CCCC=C2N(Cc2ccco2)C1=O | 4250
77 | Cc1ccc(-n2c(O)c(C=NCC3CCCO3)c(=O)[nH]c2=O)c(C)c1 (stereo unspecified) | 6540
78 | Cc1ccc(F)c(S(=O)(=O)NC(=O)C2(C)CCN2C(=O)c2ccco2)c1 (stereo unspecified) | 3860
79 | CCOC(=O)c1c(-c2ccccc2)oc2ccc(OCC(=O)NN)cc12 | 3330
80 | CC1CCC(NS(=O)(=O)c2ccc3c(c2)n(C)c(=O)c(=O)n3C)CC1 (stereo unspecified) | 22600 (active)
81 | Cc1noc(C)c1COc1ccc2ccc(=O)oc2c1 | 3400
82 | COC(=O)c1ccc(NC(=O)c2ccccc2NS(=O)(=O)c2ccccc2)cc1 | 20200 (active)
83 | Cc1sc2ccccc2c1CNC[C@H]1O[C@@H](n2ccc(=O)[nH]c2=O)[C@H](O)[C@@H]1O | 6010
84 | Cn1c(=O)[nH]c(=O)c2c1[nH]c(=S)n2Cc1ccccc1 | 5200
85 | CCCN(CCC)c1nc2c(C)cccn2c(=O)c1/C=C1/SC(=S)N(Cc2ccco2)C1=O | 25600 (active)
86 | CN(C)c1nc(N)nc(CSc2nnnn2-c2cccc3ccccc23)n1 | 16800 (active)
87 | O=C(C1CCCO1)N(c1ccc(F)cc1)C1C=CS(=O)(=O)C1 (stereo unspecified) | 3830
88 | COc1ccc(S(=O)(=O)N2CCCCC2c2cc(C(=O)NCc3ccc(F)cc3)no2)cc1 (stereo unspecified) | 2840
89 | Cc1ccccc1CSCC(=O)NC(=O)NC(C)(C)C | 11200
90 | COC(=O)c1ccc(COC(=O)c2c(C)nn(Cc3ccccc3Cl)c2Cl)o1 | 10900
91 | Cc1ccc(Nc2c(F)c(F)c(F)c(F)c2C(=O)O)c(C)c1 | 3820
